Source: PubChem BioAssay
Inconclusive results are not listed. Activity calls are given as the source filed them. Unless noted, how the calls were made is not given here.

Experiments:
[1] = reducers of polyQ inclusions in PC12 cells, cell-based, NGF-treated PC12, GFPQ80 (AID 1614); settings: PC12 NGF-treated GFP-polyQ80 inclusion reduction;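 further: lower means fewer inclusions and 0 means no inclusions at all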
[2] = hESC survival regulators, cell-based (AID 493140); settings: human embryonic stem cell survival screen; stronger effect = higher value;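 further: cells exposed to compounds for four days before counting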
[3] = circadian clock period modulators, cell-based, LOPAC library, luminescence reporter (AID 2774); settings: circadian reporter cells, at 7 µM, actives lie on both sides;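 further: values are relative to mean of DMSO wells on each plate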
[4] = tested on: Hepatitis C virus NS3 helicase; test: HCV NS3 helicase inhibitors, primary screen, biochemical, fluorescence polarization, LOPAC1280 library (AID 687035; in the data active means inhibition above about 37%); settings: Purified HCV NS3 helicase, Cy5-dT15 ssDNA binding fluorescence polarization; stronger effect = higher value; concentration not given here
[5] = Cy5 fluorescence quenching or enhancement artefacts, artefact control for HCV NS3 helicase inhibitor project, biochemical, LOPAC1280 (AID 687037); settings: Cy5-DNA-NS3h complex fluorescence interference counterscreen
[6] = tested on: Aerobactin synthetase IucA (Klebsiella pneumoniae); test: IucA aerobactin synthetase inhibitors, biochemical, Tocris library, absorbance (AID 1345561); settings: purified IucA enzyme assay, absorbance (OD) read-out; stronger effect = lower value;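 tested at 8 µM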;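 further: 100% = enzyme without compound and 0% = no enzyme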
[7] = phospholipid biosynthesis inhibitors in animal cells, primary screen, cell-based, LOPAC library, screen 4 (AID 1347384); settings: phospholipid biosynthesis inhibition screen, at 10 µM
[8] = growth inhibition of DIPG glioma cells, dose response, cell-based, SU-DIPG-XVII, MIPE5.0, CellTiter-Glo, qHTS (AID 1347060; cut-off not given, nearly all actives have AC50 up to about 26 µM;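 on AC50: cells exposed to compound for 48 hours before viability readout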); settings: SU-DIPG-XVII viability, CellTiter-Glo ATP luminescence
[9] = growth inhibition of DIPG glioma cells, dose response, cell-based, SU-DIPG-XIII, MIPE5.0, CellTiter-Glo, qHTS (AID 1347064; cut-off not given, nearly all actives have AC50 up to about 23 µM;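 on AC50: cells exposed to compound for 48 hours before the viability read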); settings: SU-DIPG-XIII viability, CellTiter-Glo ATP luminescence
[10] = viability loss in pontine glioma line – cell-based, SU-DIPG-XXV, MIPE5.0, CellTiter-Glo, qHTS, dose response (AID 1347065; cut-off not given, nearly all actives have AC50 up to about 26 µM;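 further: cells exposed to compound for 48 hours before ATP readout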); settings: CellTiter-Glo ATP luminescence
[11] = SU-DIPG-VI glioma cell viability, MIPE4.0 library, CellTiter-Glo luminescence, qHTS (AID 1347066; cut-off not given, nearly all actives have AC50 up to about 30 µM;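 further: cells exposed to compound for 48 hours before readout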); settings: CellTiter-Glo ATP luminescence
[12] = SU-DIPG-XXV glioma cell viability, MIPE5.0 library, qHTS (AID 1347068; cut-off not given, nearly all actives have IC50 up to about 30 µM;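 on IC50: cells exposed to compound for 48 hours before viability readout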)

C[C@]12CCC3c4ccc(OS(=O)(=O)O)cc4CCC3C1CC[C@H]2O (stereo partly specified)
inclusion score [1]: 2

NC(Cn1ccc(=O)c(O)c1)C(=O)O (stereo unspecified)
inclusion score [1]: 2
survival [2]: 11.3 (inactive)

CC(=O)N[C@@H]1[C@@H](O)[C@H](O)[C@@H](CO)O[C@H]1O
inclusion score [1]: 2

COc1c2ccoc2nc2c(OC)c(OCC(O)C(C)(C)O)ccc12 (stereo unspecified)
survival [2]: 4.17 (inactive)

CC(CCc1ccc(O)cc1)NCCc1ccc(O)c(O)c1 (stereo unspecified)
period change [3]: 0.025 h (inactive)
survival [2]: 15.4 (inactive)
inhibition [4]: -1% (inactive)
fluorescence ratio (interference) [5]: 1 (inactive)
remaining activity [6]: 94.6% (inactive)
outcome [7]: inactive

NC(=O)c1cccc(N)c1
inclusion score [1]: 2
period change [3]: 0.16 h (inactive)
inhibition [4]: 0% (inactive)
fluorescence ratio (interference) [5]: 1 (inactive)
remaining activity [6]: 96.2% (inactive)
outcome [8]: inactive
outcome [9]: inactive
outcome [10]: inactive
outcome [11]: inactive
outcome [12]: inactive
outcome [7]: inactive

CCOC(=O)C1=C(O)C(=O)N(Cc2ccccc2)C1
remaining activity [6]: 101% (inactive)
outcome [8]: inactive
outcome [10]: inactive
outcome [11]: inactive
outcome [7]: inactive

COc1cc(C)c2c(=O)cc(-c3ccccc3)oc2c1
inclusion score [1]: 1

COc1cc(OC)c2ccc(=O)oc2c1
inclusion score [1]: 2

O=C(O)c1cc(=O)c2cccc(O)c2[nH]1
inclusion score [1]: 1

NC1(C(=O)O)CCCC1
inclusion score [1]: 2

NC1=NCCN1CC(=O)O
inclusion score [1]: 2

CON
inclusion score [1]: 2

COc1c(OC)c2occc2c2oc(=O)ccc12
inclusion score [1]: 2

C=NC(C(=O)NC1C(=O)N2C1SC(C)(C)C2C(=O)O)c1ccccc1 (stereo unspecified)
inclusion score [1]: 2

O=c1c(-c2ccc(O)cc2)coc2cc(O)ccc12
inclusion score [1]: 2
period change [3]: 0.115 h (inactive)
survival [2]: 70.6 (inactive)
inhibition [4]: -4% (inactive)
fluorescence ratio (interference) [5]: 1 (inactive)
remaining activity [6]: 111% (inactive)
outcome [11]: inactive
outcome [12]: inactive
outcome [7]: inactive

C[C@@]12C(=O)OC(=O)[C@]1(C)[C@H]1CC[C@@H]2O1
remaining activity [6]: 119% (inactive)
AC50 [8]: 2630 nM (active)
AC50 [9]: 2950 nM (active)
AC50 [10]: 1860 nM (active)
IC50 [12]: 2950 nM (active)

O=c1[nH]c2cc(Cl)c(Cl)cc2[nH]c1=O
period change [3]: 0.15 h (inactive)

CCCC(=O)Nc1ncnc2c1ncn2[C@@H]1O[C@@H]2COP(=O)(O)O[C@H]2[C@H]1OC(=O)CCC
remaining activity [6]: 106% (inactive)

O=C(O)c1cc([N+](=O)[O-])ccc1NCCCc1ccccc1
inclusion score [1]: 2
period change [3]: 0.025 h (inactive)
inhibition [4]: -4% (inactive)
fluorescence ratio (interference) [5]: 1 (inactive)
remaining activity [6]: 93.2% (inactive)
outcome [7]: inactive

CCN1CCCC1CNC(=O)c1cc(S(N)(=O)=O)ccc1OC (stereo unspecified)
inclusion score [1]: 1.5
period change [3]: -0.06 h (inactive)
survival [2]: 17.8 (inactive)
inhibition [4]: -1% (inactive)
fluorescence ratio (interference) [5]: 1.1 (inactive)
remaining activity [6]: 107% (inactive)
outcome [7]: inactive

CC[C@@]1(O)C[C@H](O[C@H]2C[C@H](N(C)C)[C@H](O[C@H]3C[C@H](O)[C@H](O[C@H]4CCC(=O)[C@H](C)O4)[C@H](C)O3)[C@H](C)O2)c2c(cc3c(c2O)C(=O)c2c(O)cccc2C3=O)[C@H]1C(=O)OC
AC50 [8]: 14800 nM (active)
AC50 [9]: 16600 nM (active)
AC50 [10]: 14800 nM (active)

CCC[C@@H]1C[C@@H](C(=O)N[C@@H]([C@H]2O[C@H](SC)[C@H](O)[C@@H](O)[C@H]2O)[C@H](C)Cl)N(C)C1
outcome [8]: inactive
outcome [9]: inactive
outcome [10]: inactive
outcome [12]: inactive
